Assay results published in PubChem BioAssay (NCATS).
Inconclusive results are not listed. Calls of active or inactive are those of the source. Calls follow the shape of the dose curve; as a rule, active = well fitted cell-killing curve with a large enough effect; inconclusive = small, poorly fitted or top-dose-only effect, or effect the other way; inactive = flat fitted curve, though single readings scatter.

Legend:
Assay in all cases: Primary qHTS to identify gynecologic anti-cancer compounds using libraries of approved drugs and bioactive compounds (AID 1345084); also: nearly all actives have a fitted effect of over 55% in size
C33A = settings: Gynecologic cancer cell panel viability, ATPlite luminescence, 48 h; series mostly up to 57.5 µM
Procedure, shortened: (§1)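 Five-point cytotoxicity, 48 h drug exposure at 37 C, 5% CO2, on cells seeded 16 h beforehand. ATP content read by ATPlite luminescence.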

CAOV3 = settings: Gynecologic cancer cell panel viability, ATPlite luminescence, 48 h; series mostly up to 57.5 µM
Procedure, shortened: as §1

CASKI = settings: Gynecologic cancer cell panel viability, ATPlite luminescence, 48 h; series mostly up to 57.5 µM
Procedure, shortened: as §1

Es-2 = settings: Gynecologic cancer cell panel viability, ATPlite luminescence, 48 h; series mostly up to 57.5 µM
Procedure, shortened: as §1

HeLa = settings: Gynecologic cancer cell panel viability, ATPlite luminescence, 48 h; series mostly up to 57.5 µM
Procedure, shortened: as §1

Hek293T = settings: Gynecologic cancer cell panel viability, ATPlite luminescence, 48 h, control line for the selectivity index; series mostly up to 57.5 µM
Procedure, shortened: as §1

JEG-3 = settings: Gynecologic cancer cell panel viability, ATPlite luminescence, 48 h; series mostly up to 57.5 µM
Procedure, shortened: as §1

OV90 = settings: Gynecologic cancer cell panel viability, ATPlite luminescence, 48 h; series mostly up to 57.5 µM
Procedure, shortened: as §1

PA-1 = settings: Gynecologic cancer cell panel viability, ATPlite luminescence, 48 h; series mostly up to 57.5 µM
Procedure, shortened: as §1

SKOV3 = settings: Gynecologic cancer cell panel viability, ATPlite luminescence, 48 h; series mostly up to 57.5 µM
Procedure, shortened: as §1

Tov-21-G = settings: Gynecologic cancer cell panel viability, ATPlite luminescence, 48 h; series mostly up to 57.5 µM
Procedure, shortened: as §1

Tov112D = settings: Gynecologic cancer cell panel viability, ATPlite luminescence, 48 h; series mostly up to 57.5 µM
Procedure, shortened: as §1
% is scaled to controls: 0 for no effect and ±100 for the full control effect.

CC1(C)CCC[C@@]2(C)[C@H]1[C@H](O)C=C(CO)[C@]2(O)CO
inactive: Potency (C33A) | Potency (CAOV3) | outcome (CASKI) | Potency (Es-2) | Potency (HeLa) | Potency (Hek293T) | Potency (JEG-3) | Potency (OV90) | Potency (PA-1) | Potency (SKOV3) | Potency (Tov-21-G) | Potency (Tov112D)

C[C@@H]1O[C@@H](OC2C(CO)OC(OCC3OC(OC(=O)[C@]45CCC(C)(C)CC4C4=CCC6[C@@]7(C)CC[C@@H](O)[C@](C)(C(=O)O)C7CC[C@@]6(C)[C@]4(C)CC5)C(O)C(O)C3O)C(O)C2O)[C@H](O)[C@H](O)[C@H]1O (stereo partly drawn)
inactive: activity change, negative = cytotoxicity (C33A) 1.71% [at 11.6 µM] | activity change, negative = cytotoxicity (CAOV3) 16.7% [at 11.6 µM] | activity change, negative = cytotoxicity (CASKI) -0.233% [at 11.6 µM] | activity change, negative = cytotoxicity (Es-2) -9.93% [at 11.6 µM] | activity change, negative = cytotoxicity (HeLa) 4.67% [at 11.6 µM] | activity change, negative = cytotoxicity (Hek293T) 5.6% [at 11.6 µM] | activity change, negative = cytotoxicity (JEG-3) 7.96% [at 11.6 µM] | activity change, negative = cytotoxicity (OV90) 8.36% [at 11.6 µM] | activity change, negative = cytotoxicity (PA-1) 29.2% [at 11.6 µM] | activity change, negative = cytotoxicity (SKOV3) 5.25% [at 11.6 µM] | activity change, negative = cytotoxicity (Tov-21-G) 6.16% [at 11.6 µM] | activity change, negative = cytotoxicity (Tov112D) 2.63% [at 11.6 µM]

C[C@@H](NC(=O)c1cc(C(=O)N[C@@H](Cc2ccccc2)[C@H](O)CNC2CC2)cc(N(C)S(C)(=O)=O)c1)c1ccccc1
inactive: Potency (C33A) | Potency (CAOV3) | outcome (CASKI) | Potency (Es-2) | Potency (HeLa) | Potency (Hek293T) | Potency (JEG-3) | Potency (OV90) | Potency (PA-1) | Potency (SKOV3) | Potency (Tov-21-G) | Potency (Tov112D)

CC(C)(OC1OC(CO)C(O)C(O)C1O)C1CCC(O)(CO)C2CC(=O)C(C)(O)C2C1 (stereo not drawn)
inactive: Potency (C33A) | Potency (CAOV3) | outcome (CASKI) | Potency (Es-2) | Potency (HeLa) | Potency (Hek293T) | Potency (JEG-3) | Potency (OV90) | Potency (PA-1) | Potency (SKOV3) | Potency (Tov-21-G) | Potency (Tov112D)

C=CC1(C)CC2CCC3C(C)(C(=O)O)CCCC3(C)C2=CC1=O (stereo not drawn)
inactive: Potency (C33A) | Potency (CAOV3) | outcome (CASKI) | Potency (Es-2) | Potency (HeLa) | Potency (Hek293T) | Potency (JEG-3) | Potency (OV90) | Potency (PA-1) | Potency (SKOV3) | Potency (Tov-21-G) | Potency (Tov112D)

C[C@]1(OC(=O)/C=C/c2ccccc2)C[C@@H](O)[C@]2(O)C=CO[C@@H](O[C@@H]3O[C@H](CO)[C@@H](O)[C@H](O)[C@H]3O)[C@@H]21
inactive: Potency (C33A) | Potency (CAOV3) | outcome (CASKI) | Potency (Es-2) | Potency (HeLa) | Potency (Hek293T) | Potency (JEG-3) | Potency (OV90) | Potency (PA-1) | Potency (SKOV3) | Potency (Tov-21-G) | Potency (Tov112D)

COC(=O)C1=COC(OC2OC(CO)C(O)C(O)C2O)C2C(COC(=O)/C=C/c3ccc(O)cc3)C(O)C(O)C12 (stereo not drawn)
inactive: Potency (C33A) | Potency (CAOV3) | outcome (CASKI) | Potency (Es-2) | Potency (HeLa) | Potency (Hek293T) | Potency (JEG-3) | Potency (OV90) | Potency (PA-1) | Potency (SKOV3) | Potency (Tov-21-G) | Potency (Tov112D)

CC1=C[C@H]2[C@@H](CC1=O)[C@H](C)C[C@H](O)[C@H]2C(C)C
inactive: Potency (C33A) | Potency (CAOV3) | outcome (CASKI) | Potency (Es-2) | Potency (HeLa) | Potency (Hek293T) | Potency (JEG-3) | Potency (OV90) | Potency (PA-1) | Potency (SKOV3) | Potency (Tov-21-G) | Potency (Tov112D)

CCC(C)/C=C(C)/C=C/C1=CC2=C(Cl)C(=O)C(C)(OC(C)=O)C(=O)C2=CN1C(CC(=O)O)C(=O)O (stereo not drawn)
inactive: Potency (C33A) | Potency (CAOV3) | outcome (CASKI) | Potency (Es-2) | Potency (HeLa) | Potency (Hek293T) | Potency (JEG-3) | Potency (OV90) | Potency (PA-1) | Potency (SKOV3) | Potency (Tov-21-G) | Potency (Tov112D)

COc1c2cc(c(O)c1OC)CCCCC(O)CCc1ccc(O)c-2c1 (stereo not drawn)
inactive: Potency (C33A) | Potency (CAOV3) | outcome (CASKI) | Potency (Es-2) | Potency (HeLa) | Potency (Hek293T) | Potency (JEG-3) | Potency (OV90) | Potency (PA-1) | Potency (SKOV3) | Potency (Tov-21-G) | Potency (Tov112D)

C[C@H]1CC(=O)C2=C(C1)C(O)C(O)[C@@]1(O)[C@H]2C(=O)c2cccc(O)c2[C@@H]1O (stereo partly drawn)
inactive: Potency (C33A) | Potency (CAOV3) | outcome (CASKI) | Potency (Es-2) | Potency (HeLa) | Potency (Hek293T) | Potency (JEG-3) | Potency (OV90) | Potency (PA-1) | Potency (SKOV3) | Potency (Tov-21-G) | Potency (Tov112D)

CC1(C)CC[C@]2(C(=O)O)CC[C@]3(C)C(=CCC4[C@@]5(C)C[C@@H](O)[C@H](O)[C@@](C)(CO)C5CC[C@]43C)C2C1 (stereo partly drawn)
inactive: Potency (C33A) | Potency (CAOV3) | outcome (CASKI) | Potency (Es-2) | Potency (HeLa) | Potency (Hek293T) | Potency (JEG-3) | Potency (OV90) | Potency (PA-1) | Potency (SKOV3) | Potency (Tov-21-G) | Potency (Tov112D)

C=CC1(C)CC=C2C(CCC3C(C)(C(=O)O)CCCC23C)C1 (stereo not drawn)
inactive: Potency (C33A) | Potency (CAOV3) | outcome (CASKI) | Potency (Es-2) | Potency (HeLa) | Potency (Hek293T) | Potency (JEG-3) | Potency (OV90) | Potency (PA-1) | Potency (SKOV3) | Potency (Tov-21-G) | Potency (Tov112D)

Cc1ccc(Nc2nnc(-c3ccc([N+](=O)[O-])cc3)o2)cc1Cl
inactive: Potency (C33A) | Potency (CAOV3) | outcome (CASKI) | Potency (Es-2) | Potency (HeLa) | Potency (Hek293T) | Potency (JEG-3) | Potency (OV90) | Potency (PA-1) | Potency (SKOV3) | Potency (Tov-21-G) | Potency (Tov112D)
